# From the supplement of paper PMC4466140
# Key:
# Assay in all cases: SPOT peptide array binding signal intensity (averaged, normalized) (arbitrary units (background-subtracted, floor 0; scale differs between SH3 domains)); higher = stronger binding of the SH3 domain to the peptide
# [1] = target: AgAbp1
# How it was run: (§1)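 Binding signal refers to normalized, background-subtracted spot intensity averaged over replicates, expressed in arbitrary units that differ between domains. GST-fused SH3 domains from four yeast species were incubated at 10 μg/ml overnight at 4°C on cellulose membranes of synthetic 15-mer peptides with cysteines replaced by serines. Bound protein was detected with anti-GST antibody, an HRP anti-mouse secondary and luminol, and quantified with Genespotter.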
# [2] = target: AgBbc1
# How it was run: as §1
# [3] = target: AgBem1-D1
# How it was run: as §1
# [4] = target: AgBzz1-D1
# How it was run: as §1
# [5] = target: AgBzz1-D2
# How it was run: as §1
# [6] = target: AgCyk3
# How it was run: as §1
# [7] = target: AgFus1
# How it was run: as §1
# [8] = target: AgHof1
# How it was run: as §1
# [9] = target: AgHse1
# How it was run: as §1
# [10] = target: AgLsb1
# How it was run: as §1
# [11] = target: AgLsb4
# How it was run: as §1
# [12] = target: AgMyo5
# How it was run: as §1
# [13] = target: AgNbp2
# How it was run: as §1
# [14] = target: AgRvs167
# How it was run: as §1
# [15] = target: AgSho1
# How it was run: as §1
# [16] = target: AgSla1-D1-D2
# How it was run: as §1
# [17] = target: AgSla1-D3
# How it was run: as §1
# [18] = target: CaAbp1-D1
# How it was run: as §1
# [19] = target: CaAbp1-D2
# How it was run: as §1
# [20] = target: CaBbc1
# How it was run: as §1
# [21] = target: CaBem1-D1
# How it was run: as §1
# [22] = target: CaBzz1-D1
# How it was run: as §1
# [23] = target: CaBzz1-D2
# How it was run: as §1
# [24] = target: CaCyk3
# How it was run: as §1
# [25] = target: CaFus1
# How it was run: as §1
# [26] = target: CaHof1
# How it was run: as §1
# [27] = target: CaHse1
# How it was run: as §1
# [28] = target: CaLsb1
# How it was run: as §1
# [29] = target: CaLsb4
# How it was run: as §1
# [30] = target: CaMyo5
# How it was run: as §1
# [31] = target: CaNbp2
# How it was run: as §1
# [32] = target: CaRvs167
# How it was run: as §1
# [33] = target: CaRvs167-3
# How it was run: as §1
# [34] = target: CaSho1
# How it was run: as §1
# [35] = target: CaSla1-D1-D2
# How it was run: as §1
# [36] = target: CaSla1-D3
# How it was run: as §1
# [37] = target: ScAbp1
# How it was run: as §1
# [38] = target: ScBbc1
# How it was run: as §1
# [39] = target: ScBem1-D1
# How it was run: as §1
# [40] = target: ScBzz1-D1
# How it was run: as §1
# [41] = target: ScBzz1-D2
# How it was run: as §1
# [42] = target: ScCyk3
# How it was run: as §1
# [43] = target: ScFus1
# How it was run: as §1
# [44] = target: ScHof1
# How it was run: as §1
# [45] = target: ScHse1
# How it was run: as §1
# [46] = target: ScLsb1
# How it was run: as §1
# [47] = target: ScLsb2
# How it was run: as §1
# [48] = target: ScLsb3
# How it was run: as §1
# [49] = target: ScLsb4
# How it was run: as §1
# [50] = target: ScMyo3
# How it was run: as §1
# [51] = target: ScMyo5
# How it was run: as §1
# [52] = target: ScNbp2
# How it was run: as §1
# [53] = target: ScPex13
# How it was run: as §1
# [54] = target: ScRvs167
# How it was run: as §1
# [55] = target: ScSho1
# How it was run: as §1
# [56] = target: ScSla1-D1-D2
# How it was run: as §1
# [57] = target: ScSla1-D3
# How it was run: as §1
# [58] = target: SpAbp1-D1
# How it was run: as §1
# [59] = target: SpBbc1
# How it was run: as §1
# [60] = target: SpBzz1-D1
# How it was run: as §1
# [61] = target: SpBzz1-D2
# How it was run: as §1
# [62] = target: SpCyk3
# How it was run: as §1
# [63] = target: SpHof1
# How it was run: as §1
# [64] = target: SpHof1-2
# How it was run: as §1
# [65] = target: SpHof1-3
# How it was run: as §1
# [66] = target: SpHse1
# How it was run: as §1
# [67] = target: SpLsb1
# How it was run: as §1
# [68] = target: SpLsb4
# How it was run: as §1
# [69] = target: SpMyo1
# How it was run: as §1
# [70] = target: SpNbp2
# How it was run: as §1
# [71] = target: SpPex13
# How it was run: as §1
# [72] = target: SpRvs167
# How it was run: as §1
# [73] = target: SpSla1-D1-D2
# How it was run: as §1
# [74] = target: SpSla1-D3
# How it was run: as §1
binder,measurement,setting,value
GRSRLFPHSPLGRSS,SPOT peptide array binding signal intensity,[1],93
same,SPOT peptide array binding signal intensity,[2],13.8
same,SPOT peptide array binding signal intensity,[3],88.5
same,SPOT peptide array binding signal intensity,[4],26.5
same,SPOT peptide array binding signal intensity,[5],0.5
same,SPOT peptide array binding signal intensity,[6],0.5
same,SPOT peptide array binding signal intensity,[7],454
same,SPOT peptide array binding signal intensity,[8],14.5
same,SPOT peptide array binding signal intensity,[9],716
same,SPOT peptide array binding signal intensity,[10],0.75
same,SPOT peptide array binding signal intensity,[11],39.5
same,SPOT peptide array binding signal intensity,[12],≤ 0
same,SPOT peptide array binding signal intensity,[13],177
same,SPOT peptide array binding signal intensity,[14],3.42
same,SPOT peptide array binding signal intensity,[15],52.8
same,SPOT peptide array binding signal intensity,[16],26
same,SPOT peptide array binding signal intensity,[17],11.2
same,SPOT peptide array binding signal intensity,[18],491
same,SPOT peptide array binding signal intensity,[19],410
same,SPOT peptide array binding signal intensity,[20],105
same,SPOT peptide array binding signal intensity,[21],35
same,SPOT peptide array binding signal intensity,[22],53.5
same,SPOT peptide array binding signal intensity,[23],39.2
same,SPOT peptide array binding signal intensity,[24],3.5
same,SPOT peptide array binding signal intensity,[25],1070
same,SPOT peptide array binding signal intensity,[26],0.75
same,SPOT peptide array binding signal intensity,[27],11.1
same,SPOT peptide array binding signal intensity,[28],1
same,SPOT peptide array binding signal intensity,[29],≤ 0
same,SPOT peptide array binding signal intensity,[30],≤ 0
same,SPOT peptide array binding signal intensity,[31],539
same,SPOT peptide array binding signal intensity,[32],3.5
same,SPOT peptide array binding signal intensity,[33],43.8
same,SPOT peptide array binding signal intensity,[34],513
same,SPOT peptide array binding signal intensity,[35],76.5
same,SPOT peptide array binding signal intensity,[36],≤ 0
same,SPOT peptide array binding signal intensity,[37],144
same,SPOT peptide array binding signal intensity,[38],≤ 0
same,SPOT peptide array binding signal intensity,[39],57.2
same,SPOT peptide array binding signal intensity,[40],6.5
same,SPOT peptide array binding signal intensity,[41],29.5
same,SPOT peptide array binding signal intensity,[42],91.5
same,SPOT peptide array binding signal intensity,[43],374
same,SPOT peptide array binding signal intensity,[44],≤ 0
same,SPOT peptide array binding signal intensity,[45],2660
same,SPOT peptide array binding signal intensity,[46],≤ 0
same,SPOT peptide array binding signal intensity,[47],≤ 0
same,SPOT peptide array binding signal intensity,[48],212
same,SPOT peptide array binding signal intensity,[49],1.5
same,SPOT peptide array binding signal intensity,[50],0.25
same,SPOT peptide array binding signal intensity,[51],≤ 0
same,SPOT peptide array binding signal intensity,[52],294
same,SPOT peptide array binding signal intensity,[53],≤ 0
same,SPOT peptide array binding signal intensity,[54],12.3
same,SPOT peptide array binding signal intensity,[55],1020
same,SPOT peptide array binding signal intensity,[56],224
same,SPOT peptide array binding signal intensity,[57],1.25
same,SPOT peptide array binding signal intensity,[58],186
same,SPOT peptide array binding signal intensity,[59],2
same,SPOT peptide array binding signal intensity,[60],255
same,SPOT peptide array binding signal intensity,[61],0.375
same,SPOT peptide array binding signal intensity,[62],≤ 0
same,SPOT peptide array binding signal intensity,[63],68.5
same,SPOT peptide array binding signal intensity,[64],15
same,SPOT peptide array binding signal intensity,[65],412
same,SPOT peptide array binding signal intensity,[66],730
same,SPOT peptide array binding signal intensity,[67],0.25
same,SPOT peptide array binding signal intensity,[68],≤ 0
same,SPOT peptide array binding signal intensity,[69],≤ 0
same,SPOT peptide array binding signal intensity,[70],419
same,SPOT peptide array binding signal intensity,[71],10.5
same,SPOT peptide array binding signal intensity,[72],6.58
same,SPOT peptide array binding signal intensity,[73],10
same,SPOT peptide array binding signal intensity,[74],18.5
